Source: PubChem
An excerpt weighted towards active compounds, which were near 6% of everything screened.
Chronic BCR inh = qHTS Assay to Find Inhibitors of Chronic Active B-Cell Receptor Signaling | hit rate 0.05% among 340,000 | Potency, µM (doses to about 46.1 µM), for inactives: top-dose activity change, negative = inhibition, usual class: inhibitors | ABC-DLBCL IkBa-CBG/CBR reporter, luminescence ratio, 4 h; active means well fitted inhibition curve with a large enough effect in the signal ratio, with a control signal flat, not every such curve was filed as active; inconclusive means small, poorly fitted or top-dose-only effect, or effect the other way, or a change in a side signal; the % refers to the signal ratio;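 further: potency means the concentration at half of the fitted maximal effect; plate controls were basal doxycycline-induced cells for no effect and cells given 10 µM MG132 for full effect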
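Cell line TMD8 (human ABC DLBCL), stably expressing tet-inducible CBG68-IkBa fusion and CBR; IMDM/0.5% FBS; cpd up to 46 uM; dox induction, 4 h, 37C/5% CO2; dual luminescence; green/red ratio; MG132 control.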
D1 ag = Allosteric Agonists of the Human D1 Dopamine Receptor: qHTS; HEK293 T-REx D1 cells, calcium flux, agonist mode; activation, % at 2 µM; hit rate 1% among 360,000; in the data active means activation above about 30%; further: 0% is about no effect
Target sequence (P21728 whole entry, looked up): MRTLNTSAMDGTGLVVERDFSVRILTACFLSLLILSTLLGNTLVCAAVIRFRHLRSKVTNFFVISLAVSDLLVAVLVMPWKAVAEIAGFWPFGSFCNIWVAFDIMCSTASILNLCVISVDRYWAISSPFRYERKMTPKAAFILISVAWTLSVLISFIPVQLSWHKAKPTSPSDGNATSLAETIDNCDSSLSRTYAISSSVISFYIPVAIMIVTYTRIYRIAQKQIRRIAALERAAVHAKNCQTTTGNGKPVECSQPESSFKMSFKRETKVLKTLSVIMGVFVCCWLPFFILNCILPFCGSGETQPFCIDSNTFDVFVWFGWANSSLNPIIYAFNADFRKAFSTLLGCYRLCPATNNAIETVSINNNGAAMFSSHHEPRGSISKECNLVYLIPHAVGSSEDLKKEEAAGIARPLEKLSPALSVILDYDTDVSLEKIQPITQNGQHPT
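Inducible HEK293 T-REx D1 cells, force-coupled to calcium signalling, were plated at 4000 cells/well with tetracycline and held overnight at 30 C. After no-wash calcium dye loading, compound-evoked calcium rise over 180 s flagged agonists.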
DRD3 antagonist = qHTS of D3 Dopamine Receptor Antagonist: qHTS; D(3) dopamine receptor (Homo sapiens), P35462; D3R cells, DiscoveRx beta-arrestin luminescence, antagonist mode; active compounds read low; max response, negative = inhibition, %; hit rate 2.5% among 360,000; AID 652054, 2013; in the data active means max response below about -50%; inconclusive means no clear call, values can overlap the other calls; further: on the % scale 0 is the no-effect control and ±100 the full control effect
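Cells expressing the human receptor were seeded at 1500 cells/well, incubated overnight at 37 degrees C in 5% CO2, then exposed to library compounds with dopamine controls for 90 minutes at 37 degrees C before luminescent detection.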
D1 antag = Antagonist of Human D 1 Dopamine Receptor: qHTS; D(1A) dopamine receptor (Homo sapiens), P21728; HEK293 TREx D1 cells, calcium flux, dopamine EC80; active compounds read low; activity change, negative = inhibition, % at 10 µM; hit rate 3.2% among 360,000; in the data active means activity change below about -30%; further: on the % scale 0 is the no-effect control and ±100 the full control effect
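Allosteric or orthosteric antagonism assessed as attenuation of the calcium response to EC80 dopamine, added 180 s after compound, in induced HEK293 Trex D1 cells loaded with no-wash calcium dye.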
D1 PAM = Potentiators of Human D1 Dopamine Receptor: qHTS; D(1A) dopamine receptor (Homo sapiens), P21728; HEK293 TREx D1 cells, calcium flux, dopamine EC20 potentiation; potentiation, % at 10 µM; hit rate 0.036% among 360,000; AID 504651, 2011; in the data active means potentiation above about 30%; further: 0% is about no effect
DRD3 agonist = qHTS of D3 Dopamine Receptor Agonist: qHTS; D(3) dopamine receptor (Homo sapiens), P35462; D3R DiscoveRx beta-arrestin cells, luminescence, 90 min; max activation, %; hit rate 0.58% among 410,000; AID 652048, 2013; in the data active means max activation above about 30%; further: 0% is about no effect
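Agonist mode: compounds and dopamine controls were applied to plated cells for 90 min at 37 degrees C after an overnight attachment at 1500 cells/well. Luminescent read-out followed 30 - 60 minutes at room temperature with DiscoveRx detection reagent.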
Active calls of the source: *; ? = inconclusive; nt = no result shown.

SMILES	Chronic BCR inh	D1 ag	DRD3 antagonist	D1 antag	D1 PAM	DRD3 agonist
CCN(CC)CCNC(=O)c1ccc(Cn2c(=O)c3cccn3c3cccnc32)cc1	nt	1.3	nt	-16.1	-1.8	-1.3
CCOC(=O)c1ccc(Nc2c(-c3ccc(O)cc3)nc3nc[nH]n23)cc1	-10.1%	0.3	nt	-2.5	-1.5	7.9
COc1ccc(CC(C)N2CCN(c3ccccc3)CC2)cc1OC (stereo not given)	0.8%	0.3	-146.9*	-3.6	-3.5	-17.5
Cc1cc(-c2csc(N)n2)c(C)n1CCc1ccccc1	9.5%	2.9	-19.2	-2.0	-2.8	31.6*
COc1ccc(C2=Nc3ccccc3N(C(=O)c3cc(Cl)cc(Cl)c3)C2C(=O)NCc2ccccc2)cc1 (stereo not given)	nt	nt	0.0	nt	nt	-9.7
Cc1cc(NC(=O)c2ccc(-c3ccc(Br)cc3)o2)cc(-c2nc3ncccc3o2)c1O	nt	-0.6	nt	17.2	1.2	1.9
CCOC(=O)C1=CCN(S(=O)(=O)c2ccc(C)cc2)C1c1cccc(Br)c1 (stereo not given)	nt	nt	-18.2	nt	nt	-10.8
CC(=O)N(C(C)=O)N1C(=O)c2cccc3c(N4CCOCC4)ccc(c23)C1=O	-3.7%	30.6*	-4.8	-1.8	-2.9	-0.6
CN(CCCNC(=O)CCC(=O)N1CCOc2ccc(Cl)cc21)Cc1ccccc1	-35.5%	6.3	?	-30.9*	-14.1	-11.1
C=CCN1c2ccccc2[C@]23C[C@@H](C(=O)OC)N(C(=O)NCCC)C2=NC(C(=O)OC)=C(C(=O)OC)[C@H]13	1.8%	10.0	-9.5	-33.2*	0.0	-17.6
CN1/C(=C\C=N\O)C(C)(C)c2ccccc21	-1.5%	-0.6	-12.7	4.9	1.6	2.1
Cc1ccc(S(=O)(=O)/N=C2\C=C(NS(=O)(=O)c3ccccc3)C(=O)c3ccccc32)c(C)c1	nt	nt	?	nt	nt	-23.3
O=C(COc1ccc2ccccc2c1Br)N1CCCCC1	4.0%	1.6	-1.8	-31.7*	-10.1	-2.0
CC(C)c1ccc(C(=O)Nc2cc(-c3ccccc3F)nn2-c2ccccc2)cc1	nt	3.6	nt	-2.1	-1.1	-11.1
O=[N+]([O-])c1ccc(S(=O)(=O)Nc2nnc(C(F)(F)F)s2)cc1	3.8%	2.0	-16.9	-51.9*	-6.8	-10.9
COc1ccc([C@H]2C[C@@H](n3cc(-c4ccc(F)cc4)nn3)[C@H](O)CN2C(=O)C2CCCCC2)cc1	nt	nt	-1.1	nt	nt	-6.5
CCc1[nH]nc2c1C1(CCOC1C)C(C#N)=C(N)O2 (stereo not given)	1.5%	2.7	-57.0*	-8.0	4.1	-7.7
Cn1nnc2cc(C(=O)NCc3ccc4c(c3)OCO4)ccc21	?	2.0	9.7	-1.3	-1.6	-0.9
Cc1ccc(C2=NS(=O)(=O)N(C)C(C(=O)NCc3ccccc3)=C2)cc1	9.6%	5.2	7.7	-46.9*	-9.2	-2.3
Cc1csc(N=Nc2ccc(N(C)C)cc2)[n+]1[O-]	nt	nt	-101.6*	nt	nt	-20.1
C[n+]1c(/C=C/c2ccc(O)cc2)ccc2ccccc21	8.6%	2.2	?	-3.3	-1.6	-14.3
CC1c2ccsc2CCN1S(=O)(=O)c1ccccc1 (stereo not given)	5.6%	5.3	5.2	-1.0	0.2	-8.1
C=CCN(CC=C)CCOc1ccc(C)cc1[N+](=O)[O-]	5.3%	0.9	-96.2*	-17.5	-3.2	-8.5
COc1cccc(CNc2cc(C)nc3nc(-c4ccc(C)cc4)nn23)c1	nt	6.2	nt	2.3	-3.1	-3.7
Cc1cccc(C)c1NC(=O)CSc1nnc(-c2cnccn2)n1C	-4.0%	1.2	-1.9	-50.8*	-4.2	0.7
SMILES	Chronic BCR inh	D1 ag	DRD3 antagonist	D1 antag	D1 PAM	DRD3 agonist
Cc1ccc(CNC(=O)CCC(=O)N2CC(C)Oc3ccc(Cl)cc32)cc1 (stereo not given)	13.0%	1.2	0.0	5.1	-5.5	-11.9
O=C(c1cccc(Cl)c1)N1CCN(CCCc2ccccc2)CC1	-0.2%	2.5	-18.0	-2.0	-6.7	32.9*
CCOC(=O)C(=CNc1cc(OC)ccc1-n1cccc1)C(=O)OCC	?	6.8	90.6	-19.8	-0.5	50.9*
CC(=O)c1cc(NC(=O)c2ccc(Cl)cc2)c(=O)oc1/C=C/N(C)C	6.7%	107.8*	-71.8*	-17.9	2.5	-3.6
C=C1SC(Nc2c(C)cccc2C)=NC12CCCCC2	7.9%	8.4	-16.6	-7.2	-4.7	-5.8
COc1cc2c(cc1OC)C(COc1cc(C)cc(C)c1)N(C(=O)c1ccc(S(=O)(=O)N3CCCC3)cc1)CC2 (stereo not given)	-4.8%	2.4	nt	1.7	1.4	2.0
CCOC(=O)C1=C(C)OC(N)=C(C#N)C1c1ccc(OC)c(C)c1OC (stereo not given)	0.6%	4.6	24.5	5.9	-7.0	-4.0
CCN(CC)C(=O)C1CCCc2c1[nH]c1ccc(Cl)cc21 (stereo not given)	?	-0.4	8.3	-11.5	4.3	1.9
COc1ccc(/C=C2\CCC/C(=C\C=N\N(C)C)C2=O)cc1	?	13.5	-0.2	-35.1*	-2.0	-1.3
Cc1cc(C)c(C)c(S(=O)(=O)N2CCN(S(=O)(=O)c3ccc4c(c3)OCCO4)CC2)c1C	nt	5.2	nt	-48.5*	-2.1	nt
NCCCC[C@H]1CNC(=O)C(=O)N1CCCCC1CCCCC1	1.1%	6.7	0.0	9.1	-3.9	-11.7
COc1ccc(CCNC(=O)c2ccc3c(c2)c(C)c(C)n3Cc2ccc(F)cc2)c(OC)c1OC	nt	2.9	nt	-54.6*	-6.7	-2.1
Cc1cc(C)c(Cn2c(=O)n(CCC(=O)NCc3ccc4c(c3)OCO4)c(=O)c3ccccc32)c(C)c1	nt	-0.6	nt	-24.4	9.8	2.2
Cc1cc(C)c(C(O)c2ncc(-c3cccc4ccccc34)[nH]2)c(C)c1 (stereo not given)	nt	nt	?	nt	nt	-1.6
COc1ccc(C2C(C(=O)Nc3ccccc3)=C(C)Nc3nc(-c4ccccc4Cl)nn32)cc1OC (stereo not given)	nt	0.9	nt	-0.6	-0.7	2.6
O=[N+]([O-])c1ccc(S(=O)(=O)NN=Cc2ccc(Cl)c(Cl)c2)cc1	nt	nt	-51.4*	nt	nt	7.3
C=CCSc1nc2ccccc2n1C(=O)/C=C/c1ccc(OC)c(OC)c1	?	1.7	-9.5	-4.8	-0.7	-17.2
CC1CCc2nc3ccccc3c(C(=O)OCC(=O)N3CCc4ccccc43)c2C1 (stereo not given)	-1.5%	5.0	38.8	-7.7	3.4	2.1
CCc1ccc(OCc2ccc(C(=O)NCc3ccccn3)o2)cc1	-0.6%	1.8	-70.3*	1.6	3.2	-5.5
CCOC(=O)c1ccc(S(=O)(=O)N2CCN(CC(=O)NC(=O)NC(C)(C)C)CC2)cc1	?	1.7	-71.5*	-14.6	-6.0	3.5
